Assay results published in PubChem BioAssay AID720564 (Broad Institute, 2013).
The list shows a part of the results. Active and inactive are the calls of the source.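 The calls were made as follows: active = luminescence drop, with half-maximal potency fitted within twice the sample's top valid dose (cut at about 70 µM in these data); inactive = the rest, including signal moving the wrong way.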

Test: dual-tagged ARNT PAS-B bead signal quenchers – biochemical, dry powder, artefact control for ARNT/TACC3 disruptor project, dose response (AID 720564)
Details: Dual-tagged His-ARNT PASB-GST AlphaScreen artifact counter-screen

SMILES | AC50
O=C(CSc1ccc(-c2ccccn2)nn1)Nc1ccccc1 | 15.3 µM (active)
COc1ccc(-c2nnc(NC(=O)c3ccc(S(=O)(=O)N4CCC(C)CC4)cc3)o2)cc1 | 67.7 µM (active)
CCCCC(=O)NC(c1ccco1)c1ccc2cccnc2c1O (stereo not drawn) | 13.8 µM (active)
